{
  "source": "PubChem BioAssay AID602188",
  "about": "(Broad Institute, 2012)",
  "test": "mammalian cell viability loss – Alamar Blue, dry powder, cytotoxicity control for antifungal single agent project, dose response (AID 602188)",
  "note": "Measured potencies and affinities stand elsewhere. Records with an inconclusive call do not appear. Activity calls are given as the source filed them.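 Rule for the calls: active = compounds whose fitted curve lowers viable cell signal, with half-maximal concentration at most twice the top tested dose; inconclusive = flat curve showing 30 to 70% toxicity, or poor fit; inactive = the rest.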",
  "data": [
    {"smiles": "NC(=O)c1cccc(C(=O)Nc2nc(-c3ccc4c(c3)CCCC4)cs2)c1", "values": [
      {"measurement": "outcome", "result": "inactive"}
    ]},
    {"smiles": "CCOC(=O)N1C(=O)C2(CCCCC2)N(c2ccc(C)cc2)C1=S", "values": [
      {"measurement": "outcome", "result": "inactive"}
    ]},
    {"smiles": "O=C(Nc1nc(-c2ccc3c(c2)CCCC3)cs1)c1ccccc1", "values": [
      {"measurement": "outcome", "result": "inactive"}
    ]},
    {"smiles": "O=C(Nc1nc(-c2ccccc2)cs1)c1ccc(Br)s1", "values": [
      {"measurement": "outcome", "result": "inactive"}
    ]}
  ]
}
